# Experimental data from PubChem BioAssay (NCATS).
# Where “and” joins values, the source holds several entries; their conditions need not be identical. Equal entries are not always repeated. Records with an inconclusive call do not appear. Where a call stands in place of a potency, no number is given. A number with no mark means an inactive call. Calls of active or inactive are those of the source. The call rests on the fitted dose curve; in most records, active means well fitted curve in the direction sought with a large enough effect; inconclusive means small, poorly fitted or top-dose-only effect, or another doubt; inactive means no such curve, though single readings can be large; an effect the other way counts as inactive or inconclusive.
# Key:
# [1] = system: Zika virus NS2B-NS3 protease; assay: Primary screen GU AMC qHTS for Zika virus inhibitors (AID 1347154); further: nearly all actives have a fitted effect of over 70% in size
# How it was run: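 Fluorogenic AMC-substrate cleavage by noncovalent NS2B-NS3 protease complex (25 nM, pH 8.0 Tris buffer with Tween 20) followed for 15 minutes at room temperature (~20% conversion). Percent inhibition from ex340/em450 signal change, fitted by 4-parameter Hill equation.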
# [2] = system: Zika virus NS2B-NS3 protease (unlinked complex); assay: Primary screen GU Rhodamine qHTS for Zika virus inhibitors: Unlinked NS2B-NS3 protease assay (AID 1347159); further: nearly all actives have a fitted effect of over 60% in size
# How it was run: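 Enzyme 25 nM in Tris-HCl pH 8.0 + 0.01% Tween 20; compounds up to 114 microM, 15 min RT dark; + Rhod110 substrate 1.5 microM; read t0 and 15 min; delta fluorescence → % inhibition → 4-parameter Hill fit.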
# [3] = biological target: Lysine-specific demethylase 5B (Homo sapiens) (UniProt Q9UGL1); assay: Optimization screen for KDM5B Histone Demethylases FDH coupled qHTS against the LOPAC library (AID 1347166)
# Lysine-specific demethylase 5B (Homo sapiens), sequence (Q9UGL1 whole entry, looked up): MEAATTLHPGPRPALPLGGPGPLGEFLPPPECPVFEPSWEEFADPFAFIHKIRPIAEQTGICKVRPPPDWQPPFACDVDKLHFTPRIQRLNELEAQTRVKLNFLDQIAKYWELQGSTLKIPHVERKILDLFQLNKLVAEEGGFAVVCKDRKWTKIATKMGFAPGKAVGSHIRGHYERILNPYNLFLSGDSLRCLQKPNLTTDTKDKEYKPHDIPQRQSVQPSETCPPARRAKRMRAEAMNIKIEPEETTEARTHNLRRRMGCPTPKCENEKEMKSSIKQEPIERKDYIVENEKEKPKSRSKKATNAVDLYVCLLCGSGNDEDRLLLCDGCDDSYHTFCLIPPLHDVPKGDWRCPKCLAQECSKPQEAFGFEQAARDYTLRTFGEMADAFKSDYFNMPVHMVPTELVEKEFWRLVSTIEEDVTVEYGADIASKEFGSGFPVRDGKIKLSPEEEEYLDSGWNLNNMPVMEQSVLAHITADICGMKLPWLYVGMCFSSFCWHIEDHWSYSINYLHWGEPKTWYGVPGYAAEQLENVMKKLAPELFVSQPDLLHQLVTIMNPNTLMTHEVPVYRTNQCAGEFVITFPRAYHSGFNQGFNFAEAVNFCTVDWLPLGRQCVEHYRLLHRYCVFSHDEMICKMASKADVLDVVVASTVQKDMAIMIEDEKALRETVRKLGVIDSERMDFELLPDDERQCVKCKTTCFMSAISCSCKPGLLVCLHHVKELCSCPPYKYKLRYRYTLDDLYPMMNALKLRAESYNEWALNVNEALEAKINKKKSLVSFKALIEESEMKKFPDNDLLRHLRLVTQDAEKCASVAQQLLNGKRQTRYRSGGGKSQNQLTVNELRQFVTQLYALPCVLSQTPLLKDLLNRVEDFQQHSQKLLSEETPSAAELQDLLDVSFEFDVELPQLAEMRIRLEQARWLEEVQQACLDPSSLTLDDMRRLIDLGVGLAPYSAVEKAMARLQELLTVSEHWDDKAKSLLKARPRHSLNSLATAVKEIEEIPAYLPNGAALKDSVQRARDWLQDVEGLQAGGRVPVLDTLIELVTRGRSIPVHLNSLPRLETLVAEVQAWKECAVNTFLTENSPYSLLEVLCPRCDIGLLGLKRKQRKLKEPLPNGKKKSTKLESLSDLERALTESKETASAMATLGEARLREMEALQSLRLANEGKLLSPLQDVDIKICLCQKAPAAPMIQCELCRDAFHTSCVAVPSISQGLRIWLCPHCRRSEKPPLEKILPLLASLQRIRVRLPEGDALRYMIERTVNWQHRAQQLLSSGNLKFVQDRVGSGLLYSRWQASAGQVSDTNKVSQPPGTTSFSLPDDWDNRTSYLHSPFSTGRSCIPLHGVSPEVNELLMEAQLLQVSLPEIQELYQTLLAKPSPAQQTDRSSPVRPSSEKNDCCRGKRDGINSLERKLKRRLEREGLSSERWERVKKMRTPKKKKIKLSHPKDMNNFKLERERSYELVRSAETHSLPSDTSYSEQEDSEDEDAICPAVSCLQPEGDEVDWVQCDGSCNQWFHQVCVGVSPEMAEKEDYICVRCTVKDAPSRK
# How it was run: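 KDM5BDeltaAP (200nM final) in 50mM HEPES pH 7.5, 0.01% Tween-20 was preincubated with compound for 10 min at room temperature. A substrate mix of 12.5uM H3K4Me3, 25uM a-ketoglutarate, ascorbate, Fe2+, NAD+ and formaldehyde dehydrogenase was then added. NADH fluorescence (340/450 nm) was read initially and after 30 min.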
# [4] = Vero cells viability qHTS for Zika virus inhibitors (AID 1347167); further: potency means the concentration at half of the fitted maximal effect
# How it was run: (§1)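 Luminescent ATP readout (CellTiter Glo) after 30 min at 37 degrees C gives viability; cells in DMEM + 4% FBS were treated 24 to 48 hours with compound, following overnight attachment.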
# [5] = HepG2 cells viability qHTS for Zika virus inhibitors (AID 1347168); further: potency means the concentration at half of the fitted maximal effect
# How it was run: as §1
# [6] = Tertiary RLuc qRT-PCR qHTS assay for Zika virus inhibitors (AID 1347169); further: nearly all actives have a fitted effect of over 55% in size; further: potency means the concentration at half of the fitted maximal effect
# How it was run: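 Vero, 1,000 cells/well, o/n 37 C; cpd pinned in DMSO; ZIKV-RLuc Cambodian, MOI 1-2, 48-72 h 37 C; live-cell RLuc substrate, lum read at 1-1.5 h.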
# [7] = system: Zika virus NS2B-NS3 protease (linked); assay: 384 well plate NINDS AMC confirmatory qHTS for Zika virus inhibitors (AID 1347163);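 further: linked protease at 5 30 or 60 nM final depending on run; fluorescence of AMC released from Ac-VKTGKR-AMC peptide cleaved by the protease; top concentration of the series differs between compounds; nearly all actives have a fitted effect of over 50% in size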
# How it was run: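 Enzyme (5, 30 or 60 nM final) first met test compounds for ~15 min. The AMC-tagged peptide Ac-VKTGKR-AMC followed at 30 microM. Fluorescence was then recorded at 25 min and scaled against no-enzyme and no-inhibitor wells.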
# [8] = system: Zika virus NS2B-NS3 protease (linked construct); assay: 384 well plate NINDS Rhodamine confirmatory qHTS for Zika virus inhibitors (AID 1347164);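 further: fluorescence from protease cleavage of Ac-LKRR-rhodamine 110 substrate; nearly all actives have a fitted effect of over 65% in size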; further: potency means the concentration at half of the fitted maximal effect
# How it was run: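 Enzyme (final 5/30/60 nM) + cpd (DMSO), ~15 min; add Ac-LKRR-Rd 10 microM final; 25 min RT, dark; FI ex 485/em 538; normalized to no-enzyme, no-inhibitor ctrls; aprotinin intraplate ctrl.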
# [9] = OV-KATE Cancer Cell Toxicity qHTS against the NCATS CANVASS Library (AID 1347345)
# How it was run: (§2)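 Following a 4 h pre-incubation of 1000 seeded cells, compounds were pinned in an 11-pnt dilution series and left for 72 h; viability then came from CellTiter-Glo.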
# [10] = HPAF-II Cancer Cell Toxicity qHTS against the NCATS CANVASS Library (AID 1347346); further: nearly all actives have a fitted effect of over 55% in size
# How it was run: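 1000 HPAF-II cells/well; 4 h pre-incubation; 11-pnt compound titration; 72 h, 37 degrees C/5% CO2; CellTiter-Glo, 15 min RT; luminescence read.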
# [11] = UWB1.289 Cancer Cell Toxicity qHTS against the NCATS CANVASS Library (AID 1347347); further: nearly all actives have a fitted effect of over 60% in size
# How it was run: as §2
# [12] = OV-SAHO Cancer Cell Toxicity qHTS against the NCATS CANVASS Library (AID 1347348); further: nearly all actives have a fitted effect of over 55% in size
# How it was run: as §2
# [13] = Panc-1005 Cancer Cell Toxicity qHTS against the NCATS CANVASS Library (AID 1347349); further: nearly all actives have a fitted effect of over 60% in size
# How it was run: as §2
# [14] = SW1088 Cancer Cell Toxicity qHTS against the NCATS CANVASS Library (AID 1347350); settings: SW1088 viability, CellTiter-Glo luminescence, 72 h; at 38.3 µM (top of the series); further: nearly all actives have a fitted effect of over 75% in size
# How it was run: as §2
# [15] = U-118MG Cancer Cell Toxicity qHTS against the NCATS CANVASS Library (AID 1347351)
# How it was run: as §2
# [16] = ZIKV-mCherry secondary qHTS for Zika virus inhibitors (AID 1347158); further: top concentration of the series differs between compounds
# How it was run: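 Read-out is percent infection: mCherry-positive Vero cells (nuclear-proximal intensity >450 RFU, 3 SD above negative controls) counted by high-content imaging of Hoechst-stained, PFA-fixed wells after 48-72 h with ZIKV-mCherry at MOI 1 and compound.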
# [17] = Confirmatory screen GU Rhodamine qHTS for Zika virus inhibitors qHTS (AID 1347157); settings: purified enzyme assay, Rhodamine110 substrate fluorescence, 15 min; further: potency means the concentration at half of the fitted maximal effect; nearly all actives have a fitted effect of over 70% in size
# How it was run: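 A qHTS format was used, with compound concentrations ranging up to 114 microM. Each compound was preincubated with 25 nM NS2B-NS3 protease, and the substrate was then added at 1.5 microM. Curves were fitted with a 4-parameter Hill model.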
# [18] = Confirmatory screen NINDS Rhodamine qHTS for Zika virus inhibitors (AID 1347161); further: potency means the concentration at half of the fitted maximal effect; nearly all actives have a fitted effect of over 60% in size
# How it was run: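 In 10 mM Tris-HCl pH 8.0 containing 0.01% Tween 20, linked NS2B-NS3 protease (25 nM final) is exposed to test compounds for 15 min. Cleavage of 1.5 microM Rhodamine110 substrate is tracked by fluorescence over 15 min.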
smiles,measurement,setting,value
O=C(OCCOCCO)c1ccccc1Nc1cccc(C(F)(F)F)c1,Potency,[1],inactive
same,outcome,[2],inactive
CC(C)COC(=O)OCN1C(=O)CN(CCN2CC(=O)N(COC(=O)OCC(C)C)C(=O)C2)CC1=O,outcome,[3],inactive
C[C@]12CC[C@@H]3c4ccc(O)cc4CC[C@H]3[C@@H]1CC[C@@H]2O,Potency,[1],inactive
same,outcome,[3],inactive
Nc1ccn([C@@H]2O[C@H](CO)[C@@H](O)C2(F)F)c(=O)n1,Potency,[1],inactive
same,outcome,[2],inactive
same,Potency,[4],inactive
same,Potency,[5],inactive
same,Potency,[6],30.2 nM (active)
Nc1cc(Cl)c(NC2=NCCN2)c(Cl)c1,outcome,[3],inactive
COc1cc2c(cc1O)CC[C@@H]1[C@@H]2CC[C@]2(C)[C@@H](O)CC[C@@H]12,outcome,[3],inactive
COc1c(C)c2c(c(O)c1C/C=C(\C)CCC(=O)O)C(=O)OC2,Potency,[1],inactive
same,outcome,[7],inactive
same,Potency,[8],inactive
same,Potency,[4],inactive
same,Potency,[5],inactive
same,Potency,[6],739 nM (active)
CNCCC(Oc1ccccc1C)c1ccccc1 (configuration not stated),outcome,[3],inactive
CN1[C@@H]2CC[C@H]1CC(OC(=O)c1c[nH]c3ccccc13)C2 (some centres not stated),Potency,[1],inactive
same,outcome,[2],inactive
Cc1ccc(Nc2c(F)cccc2Cl)c(CC(=O)O)c1,Potency,[1],inactive
same,outcome,[2],inactive
N[C@H](CO)C(=O)O,Potency,[1],inactive
same,outcome,[3],inactive
CNCCC=C1c2ccccc2CCc2ccccc21,outcome,[3],inactive
O=C1CCC(c2ccc(-n3ccnc3)cc2)=NN1,outcome,[3],inactive
COC(=O)CCc1ccc(OCC(O)CNC(C)C)cc1 (configuration not stated),Potency,[1],inactive
same,outcome,[2],inactive
C#C[C@]1(OC(C)=O)CC[C@H]2[C@@H]3CCC4=C[C@@H](OC(C)=O)CC[C@@H]4[C@H]3CC[C@@]21C,Potency,[1],inactive
same,outcome,[2],inactive
CN1CCC[C@@H]1c1cccnc1,Potency,[1],inactive
same,outcome,[9],inactive
same,outcome,[10],inactive
same,outcome,[11],inactive
same,outcome,[12],inactive
same,outcome,[13],inactive
same,outcome,[14],inactive
same,outcome,[15],inactive
CN1C(CCl)Nc2cc(Cl)c(S(N)(=O)=O)cc2S1(=O)=O (configuration not stated),Potency,[1],inactive
same,outcome,[2],inactive
CC(=O)O[C@H]1C[C@@H]2CC[C@@H]3[C@H](CC[C@@]4(C)[C@H]3C[C@H]([N+]3(C)CCCCC3)[C@@H]4OC(C)=O)[C@@]2(C)C[C@@H]1[N+]1(C)CCCCC1,outcome,[3],inactive
CCCCC(CC)CN=C(N)NC(N)=NCCCCCCN=C(N)NC(N)=NCC(CC)CCCC (configuration not stated),Potency,[16],inactive
same,Potency,[8],39.8 µM (active)
same,Potency,[4],29.4 µM (active)
same,Potency,[5],13.1 µM (active)
same,Potency,[6],3700 nM (active)
CN1C2CCC1CC(OC(=O)c1c[nH]c3ccccc13)C2 (configuration not stated),outcome,[3],inactive
C[N+]1(CCCCC[N+]2(C)CCCC2)CCCC1,outcome,[3],inactive
CC(C)(C)NC(=O)[C@@H]1CN(Cc2cccnc2)CCN1C[C@@H](O)C[C@@H](Cc1ccccc1)C(=O)N[C@H]1c2ccccc2C[C@H]1O,Potency,[1],inactive
same,outcome,[2],inactive
OC[C@H]1O[C@H](O[C@]2(CCl)O[C@H](CCl)[C@@H](O)[C@@H]2O)[C@H](O)[C@@H](O)[C@H]1Cl,Potency,[1],inactive
same,outcome,[2],inactive
NC(=NCCCCCCN=C(N)/N=C(\N)Nc1ccc(Cl)cc1)/N=C(\N)Nc1ccc(Cl)cc1,outcome,[2],inactive
N[C@@H](Cc1cnc[nH]1)C(=O)O,outcome,[3],inactive
O=C(O)c1cc2cc(Cc3cccnc3)ccc2o1,outcome,[3],inactive
Oc1c(Cl)cc(Cl)cc1Sc1cc(Cl)cc(Cl)c1O,Potency,[17],22.4 µM (active)
same,Potency,[18],7.08 µM (active)
same,outcome,[7],inactive
same,Potency,[8],200 µM (active)
same,Potency,[6],inactive
C[C@@H]1C(=O)NC2=Nc3cccc(Cl)c3CN21,outcome,[3],inactive
O=c1[nH]c(=O)n([C@H]2CCCO2)cc1F,Potency,[1],inactive
same,outcome,[2],inactive
CC(CCc1ccccc1)NCC(O)c1ccc(O)c(C(N)=O)c1 (configuration not stated),outcome,[2],inactive
CC(C)(C)CC(C)(C)c1ccc(OCCOCC[N+](C)(C)Cc2ccccc2)cc1,Potency,[1],inactive
same,outcome,[2],inactive
same,Potency,[4],inactive
same,Potency,[5],inactive
same,Potency,[6],33 µM (active) and 13.1 µM (active) and 10.4 µM (active)
CCCn1c(=O)[nH]c(=O)c2[nH]cnc21,outcome,[3],inactive
CC1(C)CCC(NC(=O)[C@@H](N)CCC(=O)O)CC1,outcome,[3],inactive
